# Tau fluor cs – counter-screen for tau fibril formation inhibitors | Potency, µM (titrated, usually from 57.7 µM), for the others: at the top dose activity change, negative = decrease | tau K18 P301L Alexa594 fluorescence, heparin fibrillization | AID 1463 | actives 0.93% (n = 280,000); note: potency is the fitted concentration of half-maximal effect; nearly all actives have a fitted effect of over 55% in size
#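 Human tau K18 P301L (15 uM unlabeled, 0.24 uM Alexa 594-labeled) in 100 mM sodium acetate pH 7 with 20 uM heparin, 6 hr at 37 C. ThT 30 uM added, 1 hr ambient; Alexa 594 FP and total fluorescence read at 555/632 nm.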
# Coupling enz – inhibits coupling enzyme system, counter-screen for aldolase hits. coupling enzyme system counterscreen, AmpLite Red fluorescence. actives 0.67% (n = 290,000). AID 2472. activity change, negative = inhibition, % at 58.2 µM, hits read low; in the data active = activity change below about -30%
#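 Counterscreen lacking aldolase: glyceraldehyde-3-phosphate coupling-enzyme reagent preincubated 10 min at RT with compound (at 57.5 uM final), then substrate/coupling system with AmpLite Red added; fluorescence read at 525/598 nm after 20 min RT.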
# Sfp PPTase inh – inhibitors of Bacillus subtilis Sfp phosphopantetheinyl transferase. actives 3.5% (n = 310,000). Potency, µM, inactives show largest response in the series, negative = inhibition, usual class: inhibitors. Biochemical Sfp PPTase activity, qHTS. AID 1490;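 note: the enzyme is Sfp with the accession as filed and its product quenches rhodamine fluorescence; potency is the fitted concentration of half-maximal effect; 0% = enzyme reaction without inhibitor and -100% = no enzyme wells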
#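 Compounds were incubated with enzyme (final 15 nM) for 15 min at room temperature before substrate addition started the reaction. Fluorescence at 525 nm excitation, 598 nm emission was recorded immediately and after 30 minutes.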
# Tau FP inhib – inhibitors of human tau fibril formation; P10636; K18 P301L tau heparin fibrillization, Alexa594 FP, 6 h; Potency, µM (highest dose often 57.7 µM), inactives show top-dose activity, negative = inhibition, usual class: inhibitors; actives 0.39% (n = 280,000); AID 1468; note: potency is the fitted concentration of half-maximal effect; nearly all actives have a fitted effect of over 55% in size
# Target sequence (P10636 561-689 P618L limits assumed): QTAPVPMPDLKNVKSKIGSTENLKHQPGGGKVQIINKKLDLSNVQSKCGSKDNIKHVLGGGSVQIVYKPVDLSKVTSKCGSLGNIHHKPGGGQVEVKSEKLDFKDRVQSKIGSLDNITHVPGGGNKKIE
#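 Quantitative HTS format: compounds meet 15 uM recombinant K18 P301L tau and Alexa 594-tau tracer in 100 mM sodium acetate pH 7; 20 uM heparin triggers fibrillization at 37 C over 6 hr; FP gives the signal.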
# Tau fibril ThT – inhibitors of human tau fibril formation, thioflavin T binding | P10636 | recombinant tau K18 P301L (four-repeat tau fragment), heparin-induced fibrillization, ThT fluorescence | AID 1460 | Potency, µM (highest dose often 57.4 µM), inactives show top-dose activity, negative = inhibition, usual class: inhibitors | actives 2.1% (n = 270,000); note: potency is the fitted concentration of half-maximal effect; nearly all actives have a fitted effect of over 55% in size
#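 Recombinant human tau K18 fragment […] carrying P301L, 15 uM unlabeled plus 0.24 uM Alexa 594-labeled, was fibrillized with 20 uM heparin in 100 mM sodium acetate pH 7 for 6 hr at 37 C; 30 uM ThT fluorescence read after 1 hr.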
# Starred values were filed as active, the others as inactive; ? = inconclusive; . = no result shown; [ ] = another dose, or the depositor's remark. Most compounds without a hit are left out; they make up all but 5.2% or so of the library. Unless noted, calls come from the whole dose curve; as a rule, active = well fitted curve in the direction sought with a large enough effect; inconclusive = small, poorly fitted or top-dose-only effect, or another doubt; inactive = no such curve, though single readings can be large; an effect the other way counts as inactive or inconclusive. Unless noted, % is set by controls: 0 for no effect and ±100 for the full control effect.
SMILES,Tau fluor cs,Coupling enz,Sfp PPTase inh,Tau FP inhib,Tau fibril ThT
CC1=NN(c2nc(-c3ccc(C)cc3)cs2)C(=O)C1N=Nc1ccccc1O (stereo not drawn),?,1,?,11%,2µM*
Cc1cc(C)c(C#N)c(SCc2ccccc2C)n1,-12%,-1,-15%,-6%,-9%
CCOC(=O)CSC1=C(C#N)C(=O)NC(c2ccc(OC)cc2)S1 (stereo not drawn),-6%,2,45µM*,-14%,?
COc1ccc(CNCc2ccc3c(c2)n(C)c(=O)n3C)cc1,7%,.,.,5%,12%
COCCNC(=S)c1ccc(Br)cc1,-9%,0,45µM*,-5%,?
O=c1cc(N2CCc3ccccc32)[nH]c(=O)n1-c1ccc(Br)cc1,-28%,-13,-11%,?,28µM*
CCOC(=O)COc1cc(C)c(Cl)cc1C(=O)c1ccn2nc(-c3ccc(OC)cc3)cc2n1,-3%,.,.,-18%,1%
Cc1cc2nc3c(=O)[nH]c(=O)nc-3n(C)c2cc1C=O,-24%,-38*,7%,?,?
CCc1nc(SCC(=O)c2ccc3c(c2)OCCO3)c2ccccc2n1,-27%,-1,50µM*,-8%,?
c1ccc(C(c2nnnn2C2CCCCC2)N2CCc3ccccc3C2)nc1 (stereo not drawn),-8%,-32*,79µM*,-11%,?
CCn1c(SCC(=O)Nc2c(C)cccc2C)nnc1-c1nonc1NC(C)=O,-11%,.,.,-6%,-12%
CN1c2ccccc2C(=O)N2CCc3c([nH]c4ccccc34)C21 (stereo not drawn),.,3,4%,.,.
CC(=O)Oc1ccc(N2C(=O)C3C(C2=O)C(C(=O)c2ccc(Cl)cc2)N2CCCC32)cc1 (stereo not drawn),-16%,0,-1%,?,35µM*
Cc1ccccc1NC(=S)C1=C(O)c2sccc2N(C)S1(=O)=O,-11%,6,56µM*,-3%,?
COCCOC(=O)c1c(C)nc(SCC(=O)Nc2ccc(C)cc2)c(C#N)c1-c1ccco1,-24%,-3,23%,-7%,-5%
Cc1sc2nc(CSc3nnnn3-c3ccc(Cl)cc3)[nH]c(=O)c2c1C,-16%,1,79µM*,-2%,?
CCC1CN(C(=O)N2CCC(C(=O)NCCc3ccccc3C)CC2)c2ccccc2O1 (stereo not drawn),-12%,.,.,16%,-15%
Cc1ccc(CNS(=O)(=O)c2ccc3[nH]c4c(c3c2)CCCCC4)cc1,?,.,.,?,3%
COc1cc(-c2noc(CSc3nc(-c4ccccc4)cc(=O)[nH]3)n2)cc(OC)c1OC,-15%,.,.,-16%,-11%
CCC(C(=O)O)N1C(=O)/C(=C/c2cccn2C)SC1=S (stereo not drawn),-1%,16,19%,7%,13µM*
CCCCN(c1ccccc1)S(=O)(=O)c1cc2c3c(c1)C(C)C(=O)N3CCC2 (stereo not drawn),-10%,.,.,-14%,-10%
COc1ccc(C2N(c3ccccc3)CCN2c2ccccc2)cc1O,14µM*[quencher],-4,-14%,10%,?
Cc1cc(C2=NNC(=NCCc3ccccc3)SC2)c(C)n1CC1CCCO1 (stereo not drawn),-2%,-7,50µM*,-1%,-19%
O=C(CNc1ccc2ccccc2c1)N/N=C/c1ccc(OC(=O)/C=C/c2ccco2)cc1,7.1µM*[quencher],0,0%,-13%,5µM*
COC(=O)c1cc(N=Nc2c(C)[nH]c3ccccc23)cc(C(=O)OC)c1,?,2,0%,2%,?
SMILES,Tau fluor cs,Coupling enz,Sfp PPTase inh,Tau FP inhib,Tau fibril ThT
O=S(=O)(NCc1ccccc1)c1ccc(Cl)cc1,-9%,3,7%,4%,-12%
CCN(Cc1ccccc1)c1ccc(/C=N/N=C(N)N)cc1,?,-2,?,?,-21%
Cc1ccc(C)c(NC(=O)CSc2nnc(CSc3nc(C)cc(C)n3)n2Cc2ccco2)c1,3%,4,45µM*,5%,-4%
CN(C)NC(=S)NC1CCS(=O)(=O)C1 (stereo not drawn),-8%,2,79µM*,-3%,-6%
COc1ccc2c(c1)c(=O)c(S(=O)(=O)c1ccc(C)cc1)cn2Cc1ccccc1C,-12%,.,.,-4%,-3%
Cc1cc(C)c(/C=C/c2onc(C)c2S(=O)(=O)N2CCC(C(=O)N(C)Cc3ccccc3)CC2)c(C)c1,-1%,.,.,8%,-5%
COc1ccc(/C=N/Nc2ccc(C(=O)O)cc2)cc1OC,-7%,-1,5%,-3%,?
